system: HepG2; assay: GSK_TCMDC: Percent inhibition of human HepG2 cell line. Test compounds present at 10uM.; assay type: functional

Structure (SMILES)	Inhibition [%]
CCc1cn2c3c(cc(C(=O)N[C@@H](Cc4cc(F)cc(F)c4)[C@H](O)CNC4CCOCC4)cc13)N(C)S(=O)(=O)CC2.O=CO	1
CCOc1ccc2[nH]c(C)cc(=NN=Cc3cccc(C)n3)c2c1	6
Cc1onc(-c2ccccc2)c1-c1nc(NCCC(c2ccccc2)c2ccccc2)no1	0
CCCCC(CC)CN1C(=O)C(c2ccccc2)(c2ccccc2)N=C1N.O=CO (stereo not given)	32
CCCN(CC1CC1)c1ncc(-c2cccc(CNCc3ccccc3O)c2)cn1	15
C=C(NC(=O)C1CCCCC1)C(=O)OC	15
Cc1cc(N)c2cc(NC(=O)c3ccc4ccccc4c3)ccc2n1.Cl	33
NC1CCN(CCNCc2cccc(-c3ccc(-c4nc5cc(C(F)(F)F)ccc5[nH]4)cc3)c2)C1.O=C(O)C(F)(F)F (stereo not given)	19
CN1CCC(C(=O)Nc2cccc(-c3cccc(-c4nc5cc(F)ccc5[nH]4)c3)c2)CC1	32
CCCN1CCc2c(sc3nc(SCC(=O)Nc4ccc(C)cc4)n(-c4ccc(C)cc4)c(=O)c23)C1	0
C=CCc1cc(Br)ccc1OCCCOc1c(N)nc(N)nc1N.Cl	47
COc1ccc(NC(=O)N2CCCN(CCCCCNC(=O)/C=C/c3ccc(C(F)(F)F)cc3)CC2)cc1Cl	21
CCOc1c(C)cc(C(F)(F)F)cc1CNCCCNc1cc(=O)c2ccccc2[nH]1.Cl	0
Cc1cc(Nc2ccc(Oc3ccc(Cl)cc3)cc2)nc(N)n1	49
CC(=O)Nc1cccc(C(=O)Nc2cccc(-c3ccc(-c4nc5cc(F)ccc5[nH]4)s3)c2)c1	88
C(=N\Nc1nccc2sc(-c3cccnc3)cc12)/c1ccncc1	65
Cc1cccc2[nH]c(-c3cc(-c4cccc(Cl)c4)cnc3N)nc12.O=C(O)C(F)(F)F	32
CN(C)Cc1ccc(O)c(-c2ccc(C(C)(C)C)cc2)n1.Cl	0
O=C(C=Cc1ccc(-c2ccccc2)cc1)N1CCC(CCN2CCC(c3c[nH]c4ccccc34)CC2)CC1	44
COc1ccc(OC)c(Cc2cnc3nc(N)nc(N)c3c2C)c1 [PIRITREXIM]	68

Structure (SMILES)	Inhibition [%]
COc1c(C2CCN(CCCCNC(=O)c3noc(-c4ccc(C#N)cc4)n3)CC2)ccc2c1CCCC2	32
O=C(O)C(F)(F)F.O=S(=O)(NCCN1CCCC1)c1ccc(-c2cccc(CNCc3ccc(F)cc3)c2)cc1	76
CC1(C)[C@H]2CC[C@@H](CNc3nc(NCC(=O)Nc4ccc5ccccc5c4)nc(N4CCC(N5CCCC5)CC4)n3)[C@@H]1C2	6
CN(C)c1cccc2c1nc(-c1ccc3c(c1)CCO3)n2CCNCc1ccccc1.O=C(O)C(F)(F)F	6
CC(C)C[C@H]1C(=O)N[C@H](C2Cc3ccccc3C2)C(=O)N1[C@@H](C(=O)Nc1ccccc1OCc1ccccc1)c1ccc(F)cc1F	12
Cc1ccnc(-n2c(C)cc(C=C3SC(=Nc4ccccc4)N(Cc4ccco4)C3=O)c2C)c1	0
COc1cc(-c2cc(-c3ccc(OCCN(C)C)cc3)[nH]c2-c2ccncc2)ccc1Cl.Cl	28
Cc1noc(-c2cccs2)c1C(=O)NCCc1cccc(Cl)c1	0
O=C(O)C(F)(F)F.O=C(O)Cc1ccc(-c2c[nH]c3ncc(-c4cccc5ncccc45)cc23)cc1	7
CC(C)CCCC(C)NC[C@@H](O)[C@H](Cc1ccccc1)NC(=O)c1cc(N2CCCC2=O)cc(N(c2ccccc2)S(C)(=O)=O)c1 (stereo not given in full)	17
COc1cc(-n2c(CN3CCCC3)nc3cc(-c4ccc(Cl)cc4)sc3c2=O)ccc1OCCN1CCCC1.O=C(O)C(F)(F)F	66
COc1ccc2nccc([C@@H](O)CN3CCC(NCc4cnc5snnc5c4)C(F)C3)c2c1.Cl (stereo not given in full)	13
Cc1cc(N[C@@H](CC(C)C)C(=O)NC2CCCC2)nc(NCC2CCCCC2)n1.O=C(O)C(F)(F)F	8
Fc1ccc2[nH]c(-c3cccc(-c4ccc(CNCc5cnn(-c6ccccc6)n5)cc4)c3)nc2c1.O=C(O)C(F)(F)F	18
NC(=O)Nc1ccc2c(Nc3ccc(OCc4ccccc4)cc3)ncnc2c1	0
COc1cccc(-c2ccc3ccnc(N)c3c2)c1.O=C(O)C(F)(F)F	40
CCCN(CCC)CC(O)COc1ccccc1C(=O)Nc1ccccc1 (stereo not given)	6
CCN(CCCN1CCCCC1)c1cc(C)nc(Nc2cccc(OC(F)(F)F)c2)n1.O=C(O)C(F)(F)F	32
CC1(C)N=C(N)N=C(N)C1c1ccc(Cl)c(Cl)c1.Cl (stereo not given)	47
CN(C)CCCNc1ncnc2c1[nH]c1ccc(Cl)cc12	2

From ChEMBL document CHEMBL1157539, “Thousands of chemical starting points for antimalarial lead identification” (Nature, 2010)
